NS1 inh: blocks influenza NS1 protein function; Potency, µM (series often up to 46.1 µM); 0.4% of 270,000 active; also: actives are rising curves; nearly all actives have a fitted effect of over 50% in size
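OD600 was taken as the measure of yeast growth restored by compound in an NS1-expressing S. cerevisiae strain. Cells had been washed out of glucose medium and diluted 1:100 into galactose -URA medium, pH 6.0.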
Pf growth 48h: inhibits P. falciparum growth in the first generation, 48 h. P. falciparum luciferase growth in erythrocytes, 48 h. Potency, µM (top dose mostly 28.7 µM), usual class: inhibitors. AID 504832. 5.9% of 310,000 active; active = well fitted inhibition curve with a large enough effect; inconclusive = small, poorly fitted or top-dose-only effect, or another doubt; inactive = no such curve, though single readings can be large or run the other way
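Luciferase-expressing P. falciparum in infected erythrocytes (2% hematocrit, 0.1% parasitemia final) in RPMI 1640/0.5% Albumax were exposed to compound for 48 hours at 37 C, 5% CO2; growth read as luminescence.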
Pf growth 96h: inhibits malaria parasite growth, 96 h | 6.9% of 320,000 active | P. falciparum luciferase reporter growth, 96 h | Potency, µM (top dose mostly 28.7 µM), most hits filed as inhibitors | AID 504834; active = well fitted inhibition curve with a large enough effect; inconclusive = small, poorly fitted or top-dose-only effect, or another doubt; inactive = no such curve, though single readings can be large or run the other way
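Readout is luminescence from an integrated firefly luciferase in P. falciparum. Red cells, 2% hematocrit and 0.05% parasitemia final, were cultured with compound through two parasite generations (96 hours) at 37 C, 5% CO2.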
SARS PLpro yeast: SARS-CoV PLP inhibition in yeast. S. cerevisiae expressing SARS-CoV PLpro, growth rescue. Potency, µM (series often up to 32.9 µM), most hits filed as activators. 0.19% of 330,000 active. AID 485353; also: nearly all actives have a fitted effect of over 55% in size
Numbers stand for hits; i = inactive; ? = inconclusive; nt = not tested or not shown; [ ] = remark or other dose. Hits are enriched below; roughly 10% of the tested compounds scored in any of these assays. Unless noted, calls follow the shape of the full dose curve.

SMILES	NS1 inh	Pf growth 48h	Pf growth 96h	SARS PLpro yeast
O=[N+]([O-])c1cc2oc3c(c2c(C=NCc2ccncc2)c1O)CCCC3	i	10µM	?	nt
CCOc1ccc(C2=NNC(c3cccs3)=Nc3ccc(OC)cc32)cc1OCC	i	12µM	i	i
CCOC(=O)c1c(NC(=O)OC)sc(C(=O)N(C)C)c1C	i	i	i	i
COc1ccc(-c2cn[nH]c2-c2ccc(OCc3ccccc3)cc2O)cc1	i	?	?	i
O=C(CN1CCN(c2ccccc2)CC1)Nc1ccccc1Sc1ccccc1	i	?	9.3µM	i
COc1ccc(NCc2nnc(SCC(=O)NCc3ccccc3)n2-c2ccccc2OC)cc1	i	?	i	i
Cc1ccc2c(C(=O)CN3CCN(C4CCCCC4)CC3)c(C)[nH]c2c1	i	2.6µM	i	i
O=C(Nc1ccc(CSc2ccccc2)cc1)c1ccco1	i	i	i	i
CCCc1cc(C(=O)N2CCCC(N3CCN(c4ccccc4F)CC3)C2)n(C)n1 (stereo unspecified)	i	i	i	i
COc1ccc(C(=O)C[n+]2ccc(N(C)C)cc2)cc1	i	1.2µM	?	i
CC(=O)n1cc([C@@H]2C=C(C(=O)O)O[C@H](OCc3ccc(CO)cc3)C2)c2ccccc21	i	i	i	i
Cc1ccc(-c2nnn(CC(=O)N(c3ccccc3)C(C(=O)NCC3CCCO3)c3ccc(F)cc3)n2)o1 (stereo unspecified)	nt	i	i	i
CN(C)C(=O)COc1ccc(Oc2ccccc2)cc1	nt	i	i	i
Cc1cccc(CSc2ccc(S(=O)(=O)N3CCCC3)cn2)c1	nt	?	6.6µM	i
C=CCC1C=C(Cc2ccccc2)CC(CC=C)N1 (stereo unspecified)	nt	?	i	i
CC(C)(C)c1ccc(O)c(C[N+](C)(C)C)c1	i	nt	nt	nt
CN1c2ccc(Cl)cc2C(=O)NC1C1CC=CCC1 (stereo unspecified)	i	i	11.7µM	i
COc1ccc(CCNC(=O)Nc2ccc(F)cc2F)cc1OC	i	i	i	i
CC[n+]1c(C)sc2sc3ccccc3c21	i	1.9µM	?	i
COc1ccc(CC(=O)Nc2cc(C)ccc2O)cc1OC	i	i	i	i
OC(CNCCc1ccc(C(F)(F)F)cc1)COc1cccc2ccccc12 (stereo unspecified)	i	7.4µM	6.6µM	i
O=C(Nc1cc(Br)ccc1O)c1cc(-c2ccccc2)on1	i	2.08µM	?	i
FC(F)(F)c1cnc(Sc2nnc(-c3cccs3)n2CC2CCCO2)c(Cl)c1 (stereo unspecified)	i	7.4µM	nt	?
COc1ccccc1C(=O)N/C(=C\c1cn(S(=O)(=O)N(C)C)c2ccccc12)C(=O)NCCN1CCOCC1	i	i	?	i
COc1ccc(CCn2c(=N)c(S(=O)(=O)c3ccccc3)cc3c(=O)n4ccccc4nc32)cc1	i	?	?	i
SMILES	NS1 inh	Pf growth 48h	Pf growth 96h	SARS PLpro yeast
O=C(CC(=O)Nc1ccccn1)Nc1ccccn1	i	i	9.3µM	i
COCCn1c(SCC(=O)Nc2ccc(Cl)c(S(=O)(=O)N(C)C)c2)nc2ccccc21	i	12µM	nt	i
Cc1cc(C)nc(NS(=O)(=O)c2ccc(NC(=O)c3cccs3)cc2)n1	i	i	i	i
Cc1ccc(C)c(NC(=S)N=Nc2c(O)n(C)c3ccc(S(=O)(=O)N4CCOCC4)cc23)c1	i	6.6µM	i	i
COc1ccc(-c2cc(C(F)(F)F)n3ncc(C(=O)N4CCc5ccccc5C4)c3n2)cc1	i	9.3µM	i	i
O=S(=O)(c1cc(F)ccc1F)N1CCN(C2CCCCC2)CC1	i	i	i	i
N#Cc1c(Cl)nsc1NCCN1CCOCC1	i	?	?	i
O=C(c1cc2cc(Br)ccc2[nH]1)N1CCC2(CC1)OCCO2	i	?	?	i
Cc1csc(NC(=O)CSc2nnc(-c3ccc(S(=O)(=O)N4CCCC4)cc3)o2)n1	i	5.9µM	nt	i
CC1CCCCN1C(=O)CSc1nc2cc3c(cc2c(=O)n1Cc1ccc2c(c1)OCO2)OCO3 (stereo unspecified)	i	?	4.15µM	i
CCCCOc1ccc(C(=O)Nc2ccc(OCC(=O)N3CCOCC3)cc2)cc1	i	i	?	i
CCCn1c(=O)[nH]c(=O)c2c(C(F)(F)F)cc(-c3ccc(C)cc3)nc21	nt	i	2.6µM	i
CCCNC(=O)c1c[nH]c2ccc(S(=O)(=O)N(C)c3ccc(OCC)cc3)cc2c1=O	i	12µM	i	i
CC(C)(C)n1nnnc1C(c1cccnc1)N(Cc1ccccc1)Cc1cccs1 (stereo unspecified)	i	0.828µM	0.165µM	i
COc1ccc(C2c3cc(OC)c(OC)cc3CCN2C(=O)c2ccccc2Br)cc1OC (stereo unspecified)	i	12µM	?	i
